The test system of experiment [1] is WaGa. Description: qHTS assay to identify novel small-molecules to repurpose for Merkel cell carcinoma treatment (AID 1296009). Note: nearly all actives have a fitted effect of over 60% in size. The following applies: MCC and control cell lines, CellTiter-Glo viability, 72 h; series mostly up to 46 µM. Put shortly: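 72 hr, 37 degree celsius; NPC 8-pt / MIPE 11-pt dose response; compound pinned in DMSO; CellTiter-Glo, 10 min RT, luminescence; normalized to no-cell and DMSO controls.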

Experiment [2] deals with CASKI. The experiment in a line: Primary qHTS to identify gynecologic anti-cancer compounds using libraries of approved drugs and bioactive compounds (AID 1345084). Note: nearly all actives have a fitted effect of over 55% in size. The following applies: Gynecologic cancer cell panel viability, ATPlite luminescence, 48 h; series mostly up to 57.5 µM. In short, it runs like this:
(§1)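 ATP-based viability (ATPlite), 1,000 cells/well, 16 h pre-incubation, 48 h compound at 37 C, 5% CO2, 15 min RT before read.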
Background: In qHTS, concentration-response curves come from the screen itself.

Experiment [3] relates to JEG-3. The description is as above. The following applies: Gynecologic cancer cell panel viability, ATPlite luminescence, 48 h; series mostly up to 57.5 µM. Put shortly: as §1
A general note: ATP-based viability assays read luminescence as a measure of living cells.

Experiment [4] relates to PA-1. The experiment is described as above. The following applies: Gynecologic cancer cell panel viability, ATPlite luminescence, 48 h; series mostly up to 57.5 µM. Put shortly:
as §1

Experiment [5] deals with CAOV3. The experiment is described as above. The following applies: Gynecologic cancer cell panel viability, ATPlite luminescence, 48 h; series mostly up to 57.5 µM. Put shortly:
as §1

The subject of experiment [6] is Es-2. Described as above. The following applies: Gynecologic cancer cell panel viability, ATPlite luminescence, 48 h; series mostly up to 57.5 µM. In short, it runs like this:
as §1

The test system of experiment [7] is HeLa. The description is as above. The settings on record: Gynecologic cancer cell panel viability, ATPlite luminescence, 48 h; series mostly up to 57.5 µM. In short, it runs like this: as §1
The subject of experiment [8] is Hek293T. Described as above. The settings on record: Gynecologic cancer cell panel viability, ATPlite luminescence, 48 h, control line for the selectivity index; series mostly up to 57.5 µM. In short, it runs like this:
as §1

In experiment [9] the test system is C33A. The experiment is described as above. The following applies: Gynecologic cancer cell panel viability, ATPlite luminescence, 48 h; series mostly up to 57.5 µM. Put shortly:
as §1

The subject of experiment [10] is OV90. The experiment is described as above. The following applies: Gynecologic cancer cell panel viability, ATPlite luminescence, 48 h; series mostly up to 57.5 µM. Put shortly:
as §1

Molecules are shown by their SMILES. Inconclusive results are not listed. Values without a mark were called inactive. Active and inactive are the calls of the source. Calls come from the whole dose curve; as a rule, active = well fitted curve in the direction sought with a large enough effect; inconclusive = small, poorly fitted or top-dose-only effect, or another doubt; inactive = no such curve, though single readings can be large; an effect the other way counts as inactive or inconclusive.
Potency is the fitted concentration of half-maximal effect.

As for `CC(=O)Nc1nc(C)c(-c2ccc(Cl)c(S(=O)(=O)NCCO)c2)s1`, the values for the Potency in experiment [1], in experiment [2] and in [4] were 5900 nM (active), 12600 nM (active) and 15800 nM (active), respectively. The Potency result in experiment [3] was “inactive”.
Regarding `CC1(C)CCC(c2ccc(Cl)cc2)=C(CN2CCN(c3ccc(C(=O)NS(=O)(=O)c4ccc(N[C@H](CCN5CCOCC5)CSc5ccccc5)c(S(=O)(=O)C(F)(F)F)c4)cc3)CC2)C1`, the values for the Potency in experiment [1], in experiment [5] and in experiment [2] were 118 nM (active), 12600 nM (active) and 14100 nM (active), respectively. Also, in experiment [6], the Potency result was “inactive”.
Take `COc1cc2nccc(Oc3ccc(NC(=O)C4(C(=O)Nc5ccc(F)cc5)CC4)cc3)c2cc1OC`: the Potency in experiment [1] was 2090 nM (active); in [3], 11200 nM (active); in experiment [4] it was 7940 nM (active). In addition, the Potency entry in [6], in experiment [7] and in experiment [8] was “inactive” each time.
For `Clc1ccc2ncc(-c3cccc(NC4CNC4)n3)n2c1`, the Potency result in experiment [9], in [5], in experiment [2], in [6], in experiment [7] and in experiment [8] was “inactive” in each case. The Potency entry in experiment [3], in experiment [10] and in experiment [4] was “inactive” throughout.
Consider `COc1ccc(-c2cc3c(C)nc(N)nc3n(C3CCC(OCCO)CC3)c2=O)cn1` (stereo unspecified), for which the Potency in experiment [1] was 2090 nM (active); in experiment [2] it was 1410 nM (active); in experiment [6], 2510 nM (active); in experiment [7], 7940 nM (active); in experiment [8] it was 1410 nM (active); in [10], 2000 nM (active). Also, the Potency in experiment [4] was 2510 nM (active).
As for `Cn1c(=O)n(-c2ccc(C(C)(C)C#N)cc2)c2c3cc(-c4cnc5ccccc5c4)ccc3ncc21`, the Potency entry in experiment [1], in experiment [7] and in experiment [3] was “inactive” each time. Further, the Potency in experiment [5] is 562 nM (active); in experiment [8], 794 nM (active); in experiment [10], 1410 nM (active).
With `OCCCNc1cc(-c2ccnc(Nc3cccc(Cl)c3)n2)ccn1`, the Potency was 562 nM (active) in experiment [9]; 398 nM (active) in [2]; 224 nM (active) in experiment [6]; 158 nM (active) in [7]; 199 nM (active) in experiment [8]; 100 nM (active) in experiment [4]. The Potency entry in experiment [5] is “inactive”.
As to `COc1cccc2c(NCc3ccccc3)nc(-n3c(N)nc4ccccc43)nc12`, the Potency in [1] is 9350 nM (active); in experiment [9], 28200 nM (active); in experiment [2], 25100 nM (active); in experiment [7] it was 25100 nM (active); in [10], 25100 nM (active).
Consider `CCNC(=O)Nc1ccc2ncc(Nc3ccc(C)cc3)nc2n1`, for which the Potency result in experiment [9], in experiment [5], in experiment [2], in experiment [6], in experiment [7] and in experiment [8] was “inactive” throughout. Also, the Potency entry in experiment [3], in [10] and in experiment [4] was “inactive” throughout.
With `C=CCn1c(=O)c2cnc(Nc3ccc(N4CCN(C)CC4)cc3)nc2n1-c1cccc(C(C)(C)O)n1`, the Potency in experiment [9] was 1410 nM (active); in [5], 3550 nM (active); in experiment [2], 3160 nM (active); in experiment [6], 1260 nM (active); in experiment [7], 708 nM (active); in experiment [8], 631 nM (active). Also, the Potency in experiment [3] was 3550 nM (active); in experiment [4], 1580 nM (active).
For `CC(=O)Nc1sc2c(c1-c1nc3ccccc3s1)CNC2`, the Potency result in experiment [9], in experiment [2], in [7], in [3] and in [10] was “inactive” throughout. Further, in experiment [4], the Potency is 31600 nM (active).
On to `Cc1nc(N)ncc1-c1nc(N2CCOCC2)c2sc(C(C)(C)O)cc2n1`, for which the Potency was 1780 nM (active) in [9]; 501 nM (active) in [2]; 3160 nM (active) in experiment [8]; 3550 nM (active) in experiment [10]; 7940 nM (active) in experiment [4].
Take `CC(C)c1cnn2c(NCc3ccccc3)cc(N[C@@H](CO)[C@H](O)CO)nc12`: the Potency in [9] is 7080 nM (active); in experiment [2], 4470 nM (active); in experiment [6], 1580 nM (active); in experiment [7] it was 2820 nM (active); in experiment [8] it was 1410 nM (active); in experiment [4], 1000 nM (active).
Consider `Nc1ncnc2c1c(-c1cccc(OCc3ccccc3)c1)cn2C1CC(CN2CCCC2)C1` (stereo unspecified), for which the Potency result in experiment [9] and in [6] was “inactive” throughout.
As for `Cc1cc(Nc2cc(CN3CCOCC3)c3nc(C)c(Cc4ccc(Cl)cc4F)n3n2)n[nH]1`, the Potency result in experiment [9], in experiment [2], in experiment [8] and in experiment [4] was “inactive” throughout. Moreover, the Potency in experiment [7] was 14100 nM (active).
`CC(C)c1noc(N2CCC(COc3ccc(-c4ccc(S(C)(=O)=O)cc4)nc3)CC2)n1`: the Potency result in experiment [9], in experiment [2], in [6], in experiment [7], in experiment [3] and in experiment [10] was “inactive” each time. Further, the Potency result in [4] is “inactive”.
In the case of `NC(=O)c1c(OCc2c(F)cc(Br)cc2F)nsc1NC(=O)NCCCCN1CCCC1`, the Potency entry in experiment [9], in [6], in experiment [7], in experiment [8], in [3] and in experiment [10] was “inactive” throughout.
In the case of `Cc1c(CN2CCN(S(C)(=O)=O)CC2)sc2c(N3CCOCC3)nc(-c3cnc(N)nc3)nc12`, the Potency is 1580 nM (active) in experiment [9]; 708 nM (active) in experiment [2]; 2000 nM (active) in [7]; 501 nM (active) in experiment [8]; 1410 nM (active) in experiment [10]; 1580 nM (active) in experiment [4].
Take `OCc1ccc(-c2ccc(-c3ccc(CO)s3)o2)s1`: the Potency result in [9], in [7] and in experiment [3] was “inactive” throughout. Besides, the Potency in experiment [5] was 199 nM (active); in [8] it was 1410 nM (active); in experiment [10] it was 3160 nM (active); in [4] it was 355 nM (active).
As to `COC(=O)c1ccc2c(C(=Nc3ccc(N(C)C(=O)CN4CCN(C)CC4)cc3)c3ccccc3)c(O)[nH]c2c1`, the Potency entry in experiment [9], in [2], in [6], in [8] and in experiment [3] was “inactive” each time.
On to `COc1cc(-c2nn(C3CCC(N4CCN(C(C)=O)CC4)CC3)c3ncnc(N)c23)ccc1NC(=O)c1cc2ccccc2n1C` (stereo unspecified), for which the Potency entry in experiment [9], in experiment [6], in experiment [7], in [8], in experiment [3] and in experiment [10] was “inactive” each time.

The values above are taken from PubChem BioAssay (NCATS).
